# Experimental data taken from PubChem BioAssay.
# The source made the active and inactive calls. Unless noted, no rule for the calls is given here.
# Legend:
# [1] = anti-His antibody binders, primary screen, artefact control for SMM control protein annotation, biochemical, small-molecule microarray, 635 nm fluorescence (AID 1128); conditions: anti-His Alexa647 antibody binding, higher = more signal;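 also: score merges feature fluorescence with signal-to-noise for each printed compound spot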
# [2] = test system: Human papillomavirus type 1a E7 protein (residues 1-88); test: HPV1a E7 small-molecule binders, primary screen, biochemical, small-molecule microarray, residues 1-88, 635 nm (AID 1129); conditions: small-molecule microarray binding, fluorescence 635 nm; higher = more signal
# [3] = molecular target: Focal adhesion kinase 1 (Homo sapiens) (UniProt Q05397); test: small-molecule microarray binders of FAK, primary screen, biochemical, 635/667 nm fluorescence, BSA, DTT (AID 1130); conditions: PTK2 binding, 635 nm fluorescence, higher = more signal;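 also: composite of spot emission at 667 nm and signal to noise over triplicate slides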
# Chain of Focal adhesion kinase 1 (Homo sapiens) (Q05397 whole entry, looked up): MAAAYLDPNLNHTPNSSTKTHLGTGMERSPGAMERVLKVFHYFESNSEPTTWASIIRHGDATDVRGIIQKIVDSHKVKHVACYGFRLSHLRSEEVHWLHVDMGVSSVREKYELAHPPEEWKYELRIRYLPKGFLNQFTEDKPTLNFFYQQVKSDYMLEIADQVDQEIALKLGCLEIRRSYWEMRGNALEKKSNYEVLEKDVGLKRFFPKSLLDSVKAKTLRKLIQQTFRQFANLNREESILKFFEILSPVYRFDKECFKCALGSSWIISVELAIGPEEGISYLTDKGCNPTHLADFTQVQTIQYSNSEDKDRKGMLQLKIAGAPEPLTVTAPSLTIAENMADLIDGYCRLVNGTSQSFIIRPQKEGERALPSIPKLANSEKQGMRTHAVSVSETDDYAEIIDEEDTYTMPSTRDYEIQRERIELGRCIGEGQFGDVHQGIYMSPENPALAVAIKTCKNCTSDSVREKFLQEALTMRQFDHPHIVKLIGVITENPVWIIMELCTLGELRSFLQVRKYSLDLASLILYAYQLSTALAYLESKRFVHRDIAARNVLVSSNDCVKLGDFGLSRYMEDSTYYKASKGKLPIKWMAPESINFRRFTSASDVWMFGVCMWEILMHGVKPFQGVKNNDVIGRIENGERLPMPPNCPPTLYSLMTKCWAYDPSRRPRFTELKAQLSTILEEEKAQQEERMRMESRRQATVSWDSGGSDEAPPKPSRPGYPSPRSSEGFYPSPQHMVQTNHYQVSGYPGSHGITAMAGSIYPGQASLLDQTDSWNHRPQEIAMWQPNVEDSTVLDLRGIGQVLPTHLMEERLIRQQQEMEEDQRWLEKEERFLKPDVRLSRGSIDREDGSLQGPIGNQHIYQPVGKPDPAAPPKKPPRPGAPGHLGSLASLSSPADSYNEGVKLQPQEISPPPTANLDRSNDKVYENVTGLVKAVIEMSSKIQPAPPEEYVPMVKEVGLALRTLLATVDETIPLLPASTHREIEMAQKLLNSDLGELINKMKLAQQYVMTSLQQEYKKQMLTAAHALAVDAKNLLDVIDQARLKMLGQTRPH
# [4] = test system: Fibrinogen (Alexa647-labelled); test: fibrinogen binders on compound microarrays, profiling panel, artefact control for SMM control-protein annotation, biochemical, small-molecule microarray, 635/667 nm fluorescence (AID 1131); conditions: fibrinogen-A647 binding fluorescence, higher = more signal;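 also: z-score merges 667 nm fluorescence with per-spot signal-to-noise over triplicate slides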
# [5] = molecular target: Follistatin (Homo sapiens) (UniProt P19883); test: follistatin binders on small-molecule microarrays, primary screen, biochemical, small-molecule microarray, 635/667 nm fluorescence (AID 1132); conditions: FST binding, 635 nm fluorescence, higher = more signal
# Chain of Follistatin (Homo sapiens) (P19883 whole entry, looked up): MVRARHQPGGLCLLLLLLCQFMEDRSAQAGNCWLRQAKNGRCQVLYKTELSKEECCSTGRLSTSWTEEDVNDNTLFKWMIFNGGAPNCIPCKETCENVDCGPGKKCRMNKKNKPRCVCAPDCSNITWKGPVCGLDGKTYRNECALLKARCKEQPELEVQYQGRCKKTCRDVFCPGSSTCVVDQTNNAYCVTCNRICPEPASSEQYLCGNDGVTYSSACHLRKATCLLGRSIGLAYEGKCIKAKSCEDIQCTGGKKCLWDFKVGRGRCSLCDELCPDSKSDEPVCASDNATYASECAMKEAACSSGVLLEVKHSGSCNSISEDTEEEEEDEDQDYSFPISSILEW
# [6] = molecular target: Fibroblast growth factor 2 (Homo sapiens) (UniProt P09038); test: FGF2 binders on small-molecule microarrays, primary screen, biochemical, small-molecule microarray, 635/667 nm fluorescence (AID 1133); conditions: small-molecule microarray binding, FGF2, fluorescence 635/667; higher = more signal
# Chain of Fibroblast growth factor 2 (Homo sapiens) (P09038 whole entry, looked up): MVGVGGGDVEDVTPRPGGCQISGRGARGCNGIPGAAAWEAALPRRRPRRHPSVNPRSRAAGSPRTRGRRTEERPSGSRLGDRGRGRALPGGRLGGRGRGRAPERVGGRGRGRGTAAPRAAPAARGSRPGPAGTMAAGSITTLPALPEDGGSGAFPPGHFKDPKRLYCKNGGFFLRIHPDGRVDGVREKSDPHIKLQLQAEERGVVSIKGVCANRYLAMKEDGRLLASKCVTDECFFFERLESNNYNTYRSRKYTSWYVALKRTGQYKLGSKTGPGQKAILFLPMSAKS
# [7] = mitochondrial membrane potential change in A549 cells, profiling panel, cell-based, JC-1 fluorescence, basal, 24 h, 100 nL (AID 1138); conditions: higher = more signal;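 also: A549 lung adenocarcinoma cells under basal conditions with no added stimulus; test concentration not given here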
# [8] = test system: Lefty1; test: Lefty1 binders on small-molecule microarrays, primary screen, biochemical, small-molecule microarray, 635/667 nm fluorescence (AID 1139); conditions: small-molecule microarray binding, fluorescence 635/667; higher = more signal
# [9] = test system: wheat germ agglutinin (Triticum aestivum), Alexa647-labelled; test: wheat germ agglutinin binders on compound microarrays, profiling panel, artefact control for SMM control-protein annotation, biochemical, small-molecule microarray, 635/667 nm fluorescence (AID 1140); conditions: WGA-A647 binding, 635 nm fluorescence, higher = more signal;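 also: score merges 667 nm feature emission with signal to noise over triplicate slides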
# [10] = molecular target: Luciferin 4-monooxygenase (Photinus pyralis) (UniProt P08659); test: firefly luciferase enzyme inhibitors, primary screen, biochemical, luminescence, purified enzyme, 2006 set (AID 1141); conditions: SteadyGlo luminescence, 30 min, higher = more signal, called active from +8 up or from −8 down;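 also: cell-free assay with purified firefly luciferase at 100 ng per well in PBS; test concentration not given here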
# Chain of Luciferin 4-monooxygenase (Photinus pyralis) (P08659 whole entry, looked up): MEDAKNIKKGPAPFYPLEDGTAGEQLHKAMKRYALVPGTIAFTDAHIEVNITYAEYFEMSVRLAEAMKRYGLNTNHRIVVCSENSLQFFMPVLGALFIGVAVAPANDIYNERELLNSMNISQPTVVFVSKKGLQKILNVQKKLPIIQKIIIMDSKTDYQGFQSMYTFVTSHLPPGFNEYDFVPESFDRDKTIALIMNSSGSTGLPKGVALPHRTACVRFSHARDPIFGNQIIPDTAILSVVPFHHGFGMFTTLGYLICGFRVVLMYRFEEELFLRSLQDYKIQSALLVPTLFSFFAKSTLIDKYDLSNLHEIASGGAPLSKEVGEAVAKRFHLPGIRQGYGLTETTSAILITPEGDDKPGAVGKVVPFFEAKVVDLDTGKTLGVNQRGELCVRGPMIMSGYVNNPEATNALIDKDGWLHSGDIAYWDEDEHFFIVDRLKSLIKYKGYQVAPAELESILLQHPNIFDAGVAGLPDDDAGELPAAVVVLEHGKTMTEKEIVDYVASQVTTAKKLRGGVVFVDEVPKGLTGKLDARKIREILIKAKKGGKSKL
# [11] = test system: Wnt5a (protein binding on small-molecule microarray); test: Wnt5a binders on small-molecule microarray, primary screen, biophysical, 635/667 nm fluorescence (AID 1142); conditions: 635 nm fluorescence, higher = more signal;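 also: fluorescence read at 667 nm with signal to noise per printed feature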
# [12] = cell viability in Huh7 cells, primary screen, cytotoxicity control for HCV replication inhibitor project, CellTiter-Glo luminescence, basal, 48 h (AID 1143); conditions: Huh7 HCV replicon, higher = more signal, called active from +8 up or from −8 down;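 also: Huh7 hepatoma cells carrying a hepatitis C replication reporter with no stimulus; test concentration not given here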
# [13] = P. aeruginosa biofilm formation inhibitors, primary screen, PAO1 strain, BacTiter-Glo luminescence, LB-PBS (AID 1144); conditions: 12 h, higher = more signal
# [14] = CREB reporter modulators without forskolin, primary screen, cell-based, PC12, CRE-LacZ reporter, unstimulated (AID 1145); conditions: no forskolin, luminescence, 4.5 h, higher = more signal, called active from +8 up or from −8 down
# [15] = CREB reporter modulators under forskolin, primary screen, cell-based, PC12, CRE-LacZ reporter, forskolin-stimulated (AID 1146); conditions: luminescence, 4.5 h, higher = more signal, called active from +8 up or from −8 down;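 also: PC12 cells with 6xCRE LacZ reporter stimulated by forskolin 10 µM; beta-galactosidase reporter signal reflecting CREB driven transcription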
# [16] = molecular target: Streptavidin (Streptomyces avidinii) (UniProt P22629); test: streptavidin binders on small-molecule microarray, primary screen, artefact control for SMM compound annotation, biophysical, 635/667 nm fluorescence (AID 1147); conditions: streptavidin binding, higher = more signal;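 also: signal reflects streptavidin binding to arrayed compounds as a control protein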
# Chain of Streptavidin (Streptomyces avidinii) (P22629 whole entry, looked up): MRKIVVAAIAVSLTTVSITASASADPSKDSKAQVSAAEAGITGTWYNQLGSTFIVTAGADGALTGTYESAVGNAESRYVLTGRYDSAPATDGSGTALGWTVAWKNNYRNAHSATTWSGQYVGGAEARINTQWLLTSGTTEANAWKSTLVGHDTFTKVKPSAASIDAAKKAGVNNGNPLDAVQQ
# [17] = small-molecule binders of probe aInhba, primary screen, biochemical, small-molecule microarray, 635/667 nm fluorescence (AID 1148); conditions: higher = more signal;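 also: score merges 667nm spot fluorescence with signal-to-noise for antibody binding to printed compounds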
# [18] = molecular target: Torsin-1A (Homo sapiens) (UniProt O14656); test: torsin A binders from cell lysate, primary screen, small-molecule microarray, wild-type, 635/667 nm (AID 1149); conditions: COS7 hTOR1A-WT lysate, 635 nm fluorescence, higher = more signal
# Chain of Torsin-1A (Homo sapiens) (O14656 whole entry, looked up): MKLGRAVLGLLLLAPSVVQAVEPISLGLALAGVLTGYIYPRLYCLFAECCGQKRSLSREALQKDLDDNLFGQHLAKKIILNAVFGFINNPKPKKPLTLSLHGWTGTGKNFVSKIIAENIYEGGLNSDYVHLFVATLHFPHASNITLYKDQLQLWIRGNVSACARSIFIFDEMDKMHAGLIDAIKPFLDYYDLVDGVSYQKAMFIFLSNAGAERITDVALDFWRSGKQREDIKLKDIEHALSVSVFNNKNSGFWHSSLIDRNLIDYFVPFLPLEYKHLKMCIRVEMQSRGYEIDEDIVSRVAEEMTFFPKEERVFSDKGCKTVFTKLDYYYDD
# [19] = molecular target: Torsin-1A (Homo sapiens) (UniProt O14656); test: small-molecule binders of mutant TOR1A in lysate, primary screen, cell lysate, small-molecule microarray, COS7 lysate, 635/667 nm fluorescence (AID 1150); conditions: COS7 hTOR1A mutant lysate, 635 nm fluorescence, higher = more signal;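 also: score pools 667 nm emission and signal to noise measuring lysate protein binding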
# [20] = test system: Sonic hedgehog protein (Shh); test: small-molecule binders of Shh protein, primary screen, biochemical, small-molecule microarray, 635/667 nm fluorescence (AID 1151); conditions: small-molecule microarray binding, 635 nm fluorescence; higher = more signal;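 also: Shh protein binding to compounds spotted on small-molecule microarray slides; score combines spot fluorescence intensity with signal-to-noise across triplicate slides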
Compound,composite z-score [1],composite z-score [2],composite z-score [3],composite z-score [4],composite z-score [5],composite z-score [6],z-score [7],composite z-score [8],composite z-score [9],z-score [10],composite z-score [11],z-score [12],z-score [13],z-score [14],z-score [15],composite z-score [16],composite z-score [17],composite z-score [18],composite z-score [19],composite z-score [20]
COC(=O)[C@@]1(Cc2ccc(F)cc2)[C@H]2c3cc(C(=O)N(C)C)n(Cc4ccc(S(C)(=O)=O)cc4)c3C[C@H]2CN1C(=O)c1ccccc1,0.904,0.941,1.16,1.01,0.158,0.0722,0.521,-0.224,0.766,0.202 (inactive),0.0577,-0.845 (inactive),-0.65 (inactive),0.766 (inactive),-0.428 (inactive),1.02,0.266,0.33,0.0685,-0.447
CN1C(=O)[C@]2(Cc3ccccc3)N=C(c3ccc(OCCCO)cc3)O[C@@H]2c2ccccc21,0.0581,1.2,1.07,0.775,1.3,1.8,-0.00476,0.201,0.831,-4.06 (inactive),0.928,-4.61 (inactive),-1 (inactive),0.456 (inactive),-1.12 (inactive),0.0004,0.112,0.428,0.628,1.15
COc1cc2c(cc1O)C(C1CC1)N(Cc1cc3c(cc1Br)OCO3)CC2 (stereo not given),-1.4,-0.603,-0.629,-0.736,-0.774,-0.746,-0.721,-1.01,-0.503,-0.0849 (inactive),-0.481,-5.73 (inactive),-0.109 (inactive),0.245 (inactive),4.34 (inactive),-0.735,-0.179,-0.151,-0.416,-1.09
O=C1C2C=CC(C(O)c3ccc(F)cc3)N(Nc3ccccc3F)C2C(=O)N1c1ccccc1 (stereo not given),1.55,1.13,0.198,0.958,1,-0.514,-0.227,-0.497,1.17,1.28 (inactive),-0.0864,0.486 (inactive),-0.746 (inactive),0.433 (inactive),1.53 (inactive),0.59,0.254,0.0654,0.845,-0.166
C=C(C)C1C(=C)CN([C@H](CO)c2ccccc2)C1=O (stereo not given in full),0.0639,-0.534,-0.521,-0.0803,0.189,-0.158,-0.647,0.587,-0.187,1.01 (inactive),-0.231,-0.677 (inactive),-0.65 (inactive),-0.141 (inactive),0.176 (inactive),-1.12,-0.103,-1.46,-0.821,1.28
C=CCN1C(=O)[C@@]2(O[C@@H](CCO)[C@H]([Si](C)(C)c3ccc(OC)cc3)[C@H]2C)c2cc(NC(=O)c3ccc(OC)cc3)ccc21,0.919,0.563,-0.0376,0.259,1.38,1.2,2.81,0.763,0.458,-1.26 (inactive),0.157,-6.5 (inactive),-0.39 (inactive),10.6 (active),-1.6 (inactive),0.15,-0.0221,0.214,0.373,1.64
CC1CC/C=C\[C@H]2OC34C=CCN(c5ccc(Cl)cc5)C(=O)[C@H]3N(CCO)C(=O)[C@]4(C)C2C(=O)O1 (stereo not given in full),3.56,-0.0955,1.67,-1.84,-0.338,-0.492,-0.259,-0.49,0.811,0.259 (inactive),-0.642,-0.901 (inactive),0.43 (inactive),0.87 (inactive),-0.217 (inactive),-0.561,-0.128,-0.433,-1.01,-0.317
COCCOC(=O)N1C(=O)[C@@]2(c3cc(C#CCCO)ccc31)[C@H](C(=O)Nc1nc3ccccc3s1)[C@H]1C(=O)O[C@H](c3ccccc3)[C@H](c3ccccc3)N1[C@@H]2c1ccc(OCCO)cc1,0.738,0.957,0.128,0.944,1.27,1.65,-2.4,1.26,0.482,-2.56 (inactive),0.281,-0.224 (inactive),-1.05 (inactive),-1.14 (inactive),-0.432 (inactive),1.06,0.138,0.367,1.42,1.56
COc1ccc([Si](C)(C)[C@H]2[C@H](CCn3cc([C@H](O)c4ccccc4)nn3)O[C@@]3(C(=O)N(Cc4cccc(N5CCOC5=O)c4)c4ccccc43)[C@@H]2C)cc1,0.0694,0.679,0.0871,0.401,1.28,0.669,0.711,0.892,0.22,0.387 (inactive),0.488,-1.78 (inactive),-0.394 (inactive),-0.36 (inactive),1.32 (inactive),0.283,-0.362,0.132,0.199,1.5
